Measurements taken from PubChem BioAssay (NCATS).
Results filed as inconclusive are left out. Entries that show only a call come without a potency. A number with no mark means an inactive call. Activity calls are given as the source filed them. Calls come from the whole dose curve; as a rule, active = well fitted curve in the direction sought with a large enough effect; inconclusive = small, poorly fitted or top-dose-only effect, or another doubt; inactive = no such curve, though single readings can be large; an effect the other way counts as inactive or inconclusive.

The compounds below were run against Rap guanine nucleotide exchange factor 4 (Homo sapiens) (UniProt Q8WZA2) (assay: Confirmatory qHTS for agonist of cAMP-regulated guanine nucleotide exchange factor 4 (EPAC2) (AID 1645884;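 note: nucleotide exchange releases bodipy-GDP from Rap1 and this lowers its fluorescence; nearly all actives have a fitted effect of over 65% in size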)). Settings: EPAC2 GEF activity, Rap1B-BODIPY-GDP fluorescence; series mostly up to 154 µM.
Chain of Rap guanine nucleotide exchange factor 4 (Homo sapiens) (Q8WZA2 whole entry, looked up): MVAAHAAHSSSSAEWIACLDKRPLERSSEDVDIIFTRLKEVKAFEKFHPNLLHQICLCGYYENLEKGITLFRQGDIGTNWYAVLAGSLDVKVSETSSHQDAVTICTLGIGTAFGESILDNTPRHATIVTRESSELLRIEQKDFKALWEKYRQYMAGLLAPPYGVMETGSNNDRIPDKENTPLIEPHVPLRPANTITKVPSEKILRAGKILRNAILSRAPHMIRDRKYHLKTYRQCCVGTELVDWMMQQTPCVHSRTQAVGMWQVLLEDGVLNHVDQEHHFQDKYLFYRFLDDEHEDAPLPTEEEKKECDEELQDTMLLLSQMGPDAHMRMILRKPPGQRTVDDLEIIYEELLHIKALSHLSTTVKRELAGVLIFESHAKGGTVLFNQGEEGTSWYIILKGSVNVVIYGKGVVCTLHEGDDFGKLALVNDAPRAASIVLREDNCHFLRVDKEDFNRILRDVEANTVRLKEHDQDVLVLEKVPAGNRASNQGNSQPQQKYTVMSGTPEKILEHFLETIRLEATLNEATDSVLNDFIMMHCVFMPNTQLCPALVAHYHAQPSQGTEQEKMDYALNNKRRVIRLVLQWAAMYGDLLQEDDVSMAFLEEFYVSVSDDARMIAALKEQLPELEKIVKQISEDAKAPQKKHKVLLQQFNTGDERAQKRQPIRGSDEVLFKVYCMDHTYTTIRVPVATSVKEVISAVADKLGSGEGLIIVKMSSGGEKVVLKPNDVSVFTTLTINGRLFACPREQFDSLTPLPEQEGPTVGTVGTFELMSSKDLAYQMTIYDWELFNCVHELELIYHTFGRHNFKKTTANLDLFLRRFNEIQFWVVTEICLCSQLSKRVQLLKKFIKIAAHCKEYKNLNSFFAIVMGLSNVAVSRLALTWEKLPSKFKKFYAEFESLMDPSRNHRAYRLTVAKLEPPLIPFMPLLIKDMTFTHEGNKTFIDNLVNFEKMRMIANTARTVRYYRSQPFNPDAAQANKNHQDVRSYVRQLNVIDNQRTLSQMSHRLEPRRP

| SMILES | Potency | activation |
| --- | --- | --- |
| O=C(c1ccc(-c2nnc(Nc3cccc(Cl)c3)c3ccccc23)cc1)N1C[C@H]2C[C@H](C1)c1cccc(=O)n1C2 | inactive |  |
| O=C(NNc1c2ccccc2nc2ccccc12)c1ccccc1O | inactive |  |
| CC1=C(C(=O)OC(C)C)C(c2ccc(C)o2)C(C(=O)OC(C)C)=C(C)N1 | inactive |  |
| O=C(Cc1ccc(Cl)cc1)N/N=C/c1ccc(O)c(O)c1 | inactive |  |
| CCOc1ccc(S(=O)(=O)Nc2cc(NS(=O)(=O)c3ccc(OCC)cc3)cc(C(=O)O)c2)cc1 | inactive |  |
| C[C@H](c1ccccc1)N1C[C@H](COCc2ccccc2)Oc2cc(N3CC[C@@H](O)C3)ccc2S1(=O)=O |  | 10.3% [at 17.1 µM, percent relative to cAMP agonist control] |
| CCOC(=O)N(C)c1c(CC)nc2c(OCc3ccc(C(F)(F)F)cc3)cccn12 | inactive |  |
| O=C(CSc1nc(-c2cccs2)nc2cc(=O)[nH]n12)Nc1cccc(C(F)(F)F)c1 | inactive |  |
| Cc1ccc(S(=O)(=O)Nc2ccc(S(=O)(=O)Nc3nccs3)cc2)cc1C | inactive |  |
| Cc1csc2c(=O)sc(NC(=O)c3cccs3)nc12 | inactive |  |
| C/C=C/c1cc(OC)c2c(c1)[C@H](C)[C@@H](c1ccc(O)c(OC)c1)O2 | inactive |  |
| NS(=O)(=O)c1ccc(NC(=O)c2cccc(N3C(=O)c4ccccc4C3=O)c2)cc1 |  | 3.4% [at 17.1 µM, percent relative to cAMP agonist control] |
| CCOc1cc(/C=C/c2cc(C(=O)O)c3ccccc3n2)ccc1OC |  | -3.6% [at 17.1 µM, percent relative to cAMP agonist control] |
| O=C(N[C@H](Cc1ccc(Cl)cc1)C(=O)O)OCC1c2ccccc2-c2ccccc21 |  | -11.8% [at 17.1 µM, percent relative to cAMP agonist control] |

What follows are compounds tested against Rap guanine nucleotide exchange factor 4 (Homo sapiens) (UniProt Q8WZA2) (assay: Confirmatory qHTS for antagonist of cAMP-regulated guanine nucleotide exchange factor 4 (EPAC2) (AID 1645885; note: nearly all actives have a fitted effect of over 25% in size; note: potency is the fitted concentration of half-maximal effect)). Settings: EPAC2 Rap1B-BODIPY-GDP exchange fluorescence, biochemical; series mostly up to 12.7 µM.

| SMILES | Potency |
| --- | --- |
| O=C(O)/C(=C\c1ccc(-c2ccc(F)cc2)o1)c1ccccc1 | inactive |
| CCCCCCn1nc(C(=O)OCC(=O)c2c(N)n(C)c(=O)n(C)c2=O)c2ccccc2c1=O | inactive |
| COc1ccc(C(=O)Nc2ccccc2-c2nnn(CC(N)=O)n2)cc1 | inactive |
| O=C(Cn1ncc(Cl)c(Cl)c1=O)NC(=O)NC1CCCCC1 | inactive |
| O=C(COC(=O)c1ccc2c(c1)C(=O)N(Cc1ccncc1)C2=O)Nc1ccccc1[N+](=O)[O-] | inactive |
| CCc1c(O)cc(=O)n(-c2ccccc2)c1-c1ccccc1 | 84.9 µM (active) |
| COc1ccc(N=C2SC(C(=O)Nc3ccc(C(=O)O)cc3)CC(=O)N2Cc2cccs2)cc1 (stereo not given) | inactive |
| Cc1ccc(C)c(Cn2nc(-c3cc(C)ccc3C)ccc2=O)c1 | inactive |
| Cc1cc2oc(=O)c(CC(=O)O)c(C)c2c2occ(-c3ccccc3)c12 | inactive |
| Cc1cc(C)c(C)c(S(=O)(=O)N2CCCCC2C(=O)O)c1C (stereo not given) | inactive |
| C=CCn1c(=NC(=O)c2sc3ccccc3c2Cl)sc2cc(S(N)(=O)=O)ccc21 | inactive |
| CCOC(=O)C1=C(C)N=c2s/c(=C/c3cccc([N+](=O)[O-])c3O)c(=O)n2C1c1ccccc1 (stereo not given) | inactive |
| CCN1CCc2c(sc(-n3cccc3)c2C(C)NC(=O)Nc2ccc(C(=O)OC)cc2)C1 (stereo not given) | inactive |
| CCN(C(=O)c1noc2c1COc1ccc(C)cc1-2)c1cccc(C)c1 | inactive |
| O=C(/C=C/c1ccco1)NC(=S)Nc1cccc(-c2nc3ccccc3o2)c1 | inactive |
| Cc1nnc(-c2ccco2)c2cn(-c3cccc(Br)c3)nc12 | inactive |
| Oc1ccc(NCc2ccc(OCc3ccccc3Cl)cc2)cc1 | inactive |
| Cc1cccc(C(=O)N=c2c(C#N)cc3c(=O)n4cccc(C)c4nc3n2Cc2ccco2)c1 | inactive |
| N#CC(c1nc2ccccc2nc1OCCO)S(=O)(=O)c1ccccc1 (stereo not given) | inactive |
| COc1ccc(/C=N\Nc2ccc([N+](=O)[O-])cc2)c(C(=O)O)c1OC | inactive |
| COc1cc(/C=N/NC(=O)c2ccccc2O)ccc1OCC(=O)Nc1ccccc1 | inactive |
| CCCCC(CC)COC1(c2ccccc2)OC(=O)c2ccccc21 (stereo not given) | inactive |
| O=C(C=Cc1ccccc1)c1c[nH]c2ccccc2c1=O | inactive |
| CC1CCC(NC(=O)Cn2c3c(c(-c4ccccc4Cl)cc2=O)CCC3)CC1 (stereo not given) | inactive |
| Nc1ccc(SC(F)(F)F)cc1C(=O)c1ccccc1 | inactive |
| O=C(N/N=C/c1ccc(O)c([N+](=O)[O-])c1)C1CC1(c1ccccc1)c1ccccc1 (stereo not given) | inactive |
